Data from a collection of fitness landscapes (doi:10.1016/j.celrep.2020.107928).
Over roughly 81,000 sequences, “one-hybrid fitness for binding parS DNA” has its median near -0.17; the highest 2% begin near 0.51. For the sample, the highest values were picked, then their nearest neighbours and some sequences at random.

B1: Caulobacter ParB omega fusion; a variant is named by its letters at X, in order, B8GW30 (parent)
chain: MESVVVGEPGMSEGRRGLGRGLSALLGEVDAAPAQAPGEQLGGSREAPIEILQRNPDQPRRTFREEDLEDLSNSIREKGVLQPILVRPSPDTAGEYQIVAGERAWRAAQRAGLKTVPIMVRELDDLAVLEIGIIENVQRADLNVLEEALSYKVLMEKFERTQENIAQTIGKSXSHVANXMRLLXLPDEVQSYLVSGELTAXHARAIAAAADPVALAKQIIEGGLSVRETEALARKAPNLSAGKSKGGRPPRVKDTDTQALESDLSSVLGLDVSIDHRGSTGTLTITYATLEQLDDLCNRLTRGI

Variants of: B1
Test: one-hybrid fitness for binding parS DNA (scaled: cognate 1, non-cognate 0); higher = stronger binding
Conditions: with parS DNA site
Method in brief: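 Selection: bacterial one-hybrid in E. coli USO, HIS3 reporter with the site 19 bp from the promoter, 48 hours at 37°C on M9-minus-histidine plus 0.1 mM IPTG and 5 mM 3-AT. Libraries were Caulobacter ParB with four randomised specificity codons, sequenced on Illumina before and after selection. Fitness is the rescaled log change in variant-to-wild-type read ratio, anchored to the cognate and non-cognate sites.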
For PWGP, the “one-hybrid fitness for binding parS DNA” value was no more than 0.2.
In the case of CSAK, the “one-hybrid fitness for binding parS DNA” value is reported as no more than 0.2.
HTAP was tested, and the “one-hybrid fitness for binding parS DNA” value was no more than 0.2.
VEFT was tested, and the “one-hybrid fitness for binding parS DNA” value was no more than 0.2.
QGNA was tested, and the “one-hybrid fitness for binding parS DNA” value was no more than 0.2.
In the case of YNSE, the “one-hybrid fitness for binding parS DNA” value is reported as no more than 0.2.
In the case of QDDR, the “one-hybrid fitness for binding parS DNA” value is reported as no more than 0.2.
TNQC was tested, and the “one-hybrid fitness for binding parS DNA” value was no more than 0.2.
For APGM, the “one-hybrid fitness for binding parS DNA” value was no more than 0.2.
For QNSI, the “one-hybrid fitness for binding parS DNA” value was no more than 0.2.
RFWA was tested, and the “one-hybrid fitness for binding parS DNA” value was 0.481.
For RKWA, the “one-hybrid fitness for binding parS DNA” value was 0.58.
With RRWA the “one-hybrid fitness for binding parS DNA” value was 0.834.
RGWA was tested, and the “one-hybrid fitness for binding parS DNA” value was 0.282.
For RTWA, the “one-hybrid fitness for binding parS DNA” value was 0.626.
With RSWA the “one-hybrid fitness for binding parS DNA” value was 0.546.
NRWA was tested, and the “one-hybrid fitness for binding parS DNA” value was no more than 0.2.
RHWA was tested, and the “one-hybrid fitness for binding parS DNA” value was 0.486.
For WTTC, the “one-hybrid fitness for binding parS DNA” value was no more than 0.2.
In the case of NRTE, the “one-hybrid fitness for binding parS DNA” value is reported as no more than 0.2.
With GCLA the “one-hybrid fitness for binding parS DNA” value was no more than 0.2.
In the case of YTTD, the “one-hybrid fitness for binding parS DNA” value is reported as no more than 0.2.
EGCL was tested, and the “one-hybrid fitness for binding parS DNA” value was no more than 0.2.
FWSR was tested, and the “one-hybrid fitness for binding parS DNA” value was no more than 0.2.
PAVQ was tested, and the “one-hybrid fitness for binding parS DNA” value was no more than 0.2.
In the case of QHPF, the “one-hybrid fitness for binding parS DNA” value is reported as no more than 0.2.
For LPIQ, the “one-hybrid fitness for binding parS DNA” value was no more than 0.2.
RGLG was tested, and the “one-hybrid fitness for binding parS DNA” value was 0.597.
RGQH was tested, and the “one-hybrid fitness for binding parS DNA” value was no more than 0.2.
For RGLH, the “one-hybrid fitness for binding parS DNA” value was no more than 0.2.
RGSP was tested, and the “one-hybrid fitness for binding parS DNA” value was no more than 0.2.
In the case of RGQP, the “one-hybrid fitness for binding parS DNA” value is reported as no more than 0.2.
In the case of RGLP, the “one-hybrid fitness for binding parS DNA” value is reported as no more than 0.2.
With RGKP the “one-hybrid fitness for binding parS DNA” value was no more than 0.2.
With RGVG the “one-hybrid fitness for binding parS DNA” value was 0.502.
With RGSH the “one-hybrid fitness for binding parS DNA” value was no more than 0.2.
For RGQG, the “one-hybrid fitness for binding parS DNA” value was 0.727.
For RGKG, the “one-hybrid fitness for binding parS DNA” value was 0.896.
In the case of RGSG, the “one-hybrid fitness for binding parS DNA” value is reported as 0.771.
In the case of PKPQ, the “one-hybrid fitness for binding parS DNA” value is reported as no more than 0.2.
For PRNG, the “one-hybrid fitness for binding parS DNA” value was no more than 0.2.
With HPRY the “one-hybrid fitness for binding parS DNA” value was no more than 0.2.
With RGAN the “one-hybrid fitness for binding parS DNA” value was no more than 0.2.
For RGCG, the “one-hybrid fitness for binding parS DNA” value was 0.558.
In the case of RGAG, the “one-hybrid fitness for binding parS DNA” value is reported as 0.661.
RGCM was tested, and the “one-hybrid fitness for binding parS DNA” value was no more than 0.2.
For RGFG, the “one-hybrid fitness for binding parS DNA” value was 0.504.
With RGYG the “one-hybrid fitness for binding parS DNA” value was 0.576.
For RGPG, the “one-hybrid fitness for binding parS DNA” value was 0.298.
With RGCP the “one-hybrid fitness for binding parS DNA” value was no more than 0.2.
With RGNG the “one-hybrid fitness for binding parS DNA” value was 0.801.
For RGDG, the “one-hybrid fitness for binding parS DNA” value was 0.496.
In the case of RGIG, the “one-hybrid fitness for binding parS DNA” value is reported as 0.47.
With RGNH the “one-hybrid fitness for binding parS DNA” value was no more than 0.2.
For PPPF, the “one-hybrid fitness for binding parS DNA” value was no more than 0.2.
In the case of VAEC, the “one-hybrid fitness for binding parS DNA” value is reported as no more than 0.2.
In the case of FHHI, the “one-hybrid fitness for binding parS DNA” value is reported as no more than 0.2.
RGAI was tested, and the “one-hybrid fitness for binding parS DNA” value was no more than 0.2.
In the case of LDML, the “one-hybrid fitness for binding parS DNA” value is reported as no more than 0.2.
In the case of CFTC, the “one-hybrid fitness for binding parS DNA” value is reported as no more than 0.2.
For MHTL, the “one-hybrid fitness for binding parS DNA” value was no more than 0.2.
In the case of NSGN, the “one-hybrid fitness for binding parS DNA” value is reported as no more than 0.2.
MIEG was tested, and the “one-hybrid fitness for binding parS DNA” value was no more than 0.2.
In the case of RGHG, the “one-hybrid fitness for binding parS DNA” value is reported as 0.65.
RGRH was tested, and the “one-hybrid fitness for binding parS DNA” value was no more than 0.2.
RGWY was tested, and the “one-hybrid fitness for binding parS DNA” value was no more than 0.2.
In the case of RGGH, the “one-hybrid fitness for binding parS DNA” value is reported as no more than 0.2.
In the case of RGHN, the “one-hybrid fitness for binding parS DNA” value is reported as no more than 0.2.
For RGGD, the “one-hybrid fitness for binding parS DNA” value was no more than 0.2.
In the case of RGRN, the “one-hybrid fitness for binding parS DNA” value is reported as 0.341.
For RGWR, the “one-hybrid fitness for binding parS DNA” value was no more than 0.2.
For RGGG, the “one-hybrid fitness for binding parS DNA” value was 0.64.
For RGRG, the “one-hybrid fitness for binding parS DNA” value was 0.874.
RGWG was tested, and the “one-hybrid fitness for binding parS DNA” value was 0.51.
In the case of RGHP, the “one-hybrid fitness for binding parS DNA” value is reported as no more than 0.2.
For KLKH, the “one-hybrid fitness for binding parS DNA” value was no more than 0.2.
For KDID, the “one-hybrid fitness for binding parS DNA” value was no more than 0.2.
For PVSF, the “one-hybrid fitness for binding parS DNA” value was no more than 0.2.
QEKR was tested, and the “one-hybrid fitness for binding parS DNA” value was no more than 0.2.
For MRPT, the “one-hybrid fitness for binding parS DNA” value was no more than 0.2.
NPTS was tested, and the “one-hybrid fitness for binding parS DNA” value was no more than 0.2.
FQVG was tested, and the “one-hybrid fitness for binding parS DNA” value was no more than 0.2.
NYES was tested, and the “one-hybrid fitness for binding parS DNA” value was no more than 0.2.
RYNA was tested, and the “one-hybrid fitness for binding parS DNA” value was 0.58.
For EYNA, the “one-hybrid fitness for binding parS DNA” value was no more than 0.2.
For DYNA, the “one-hybrid fitness for binding parS DNA” value was no more than 0.2.
In the case of RYDA, the “one-hybrid fitness for binding parS DNA” value is reported as 0.559.
